Bead autofluor – compound fluorescence in toxin protease inhibitor counterscreen; compound autofluorescence counterscreen, microsphere flow cytometry; active compounds read high; AID 624483; fluorescence intensity (concentration not given with the values); 3.1% of 360,000 active; in the data active = fluorescence intensity above about 16000; inconclusive = no clear call, values can overlap the other calls
BoNT-A LC inh2 – blocks Botulinum neurotoxin A light chain protease; AID 588499; 0.17% of 360,000 active; inhibition, % at 10 µM; multiplex microsphere protease substrate cleavage, flow cytometry; also: plate controls were buffer without enzyme for full effect and enzyme alone for no effect
TcdB inh – inhibitors of Clostridioides difficile toxin B glycohydrolase; P18177; inhibition, % at 9.99 µM; 0.24% of 350,000 active; TcdB glycohydrolase enzymatic assay, plate reader; in the data active = inhibition above about 10%
BoNT F protease – inhibitors of Botulinum neurotoxin F light chain protease; inhibition, % at 10 µM; Multiplex microsphere protease cleavage assay, flow cytometry; AID 588497; 0.22% of 360,000 active; in the data active = inhibition above about 35%, passing the limit was not always enough; inconclusive = no clear call, values can overlap the other calls; also: plate controls were buffer without enzyme for full effect and enzyme alone for no effect
Anthrax LF inh2 – anthrax lethal factor protease inhibition; P15917; multiplex microsphere protease cleavage assay, LF; inhibition, % at 10 µM; 0.12% of 360,000 active; also: plate controls were buffer without enzyme for full effect and enzyme alone for no effect
Target sequence (P15917 whole entry, looked up): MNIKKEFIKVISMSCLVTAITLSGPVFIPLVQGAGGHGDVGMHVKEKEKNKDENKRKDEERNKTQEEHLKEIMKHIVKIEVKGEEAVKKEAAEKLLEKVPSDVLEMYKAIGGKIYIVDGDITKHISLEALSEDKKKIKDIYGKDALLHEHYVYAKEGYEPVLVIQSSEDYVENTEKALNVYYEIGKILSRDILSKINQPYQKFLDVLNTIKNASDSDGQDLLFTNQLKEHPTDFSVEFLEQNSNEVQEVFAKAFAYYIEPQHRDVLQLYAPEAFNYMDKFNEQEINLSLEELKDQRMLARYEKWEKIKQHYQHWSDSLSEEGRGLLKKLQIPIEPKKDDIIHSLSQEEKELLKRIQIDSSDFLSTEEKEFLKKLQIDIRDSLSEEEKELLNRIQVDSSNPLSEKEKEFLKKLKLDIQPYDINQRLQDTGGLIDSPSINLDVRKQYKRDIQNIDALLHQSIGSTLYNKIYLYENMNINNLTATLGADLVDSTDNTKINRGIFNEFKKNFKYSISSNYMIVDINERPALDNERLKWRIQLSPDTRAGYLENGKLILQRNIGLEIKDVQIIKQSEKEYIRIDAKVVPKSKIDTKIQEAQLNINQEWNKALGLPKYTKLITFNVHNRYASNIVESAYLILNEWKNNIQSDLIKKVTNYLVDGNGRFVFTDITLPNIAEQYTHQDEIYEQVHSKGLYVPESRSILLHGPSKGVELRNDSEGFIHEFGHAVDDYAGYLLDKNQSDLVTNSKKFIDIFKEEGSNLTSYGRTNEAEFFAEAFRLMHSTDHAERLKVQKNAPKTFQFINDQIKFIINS
The depositor's hits bear a star; u = inconclusive; x = no result shown. This excerpt belongs to a sample that is enriched for hits. Rule as the data show it, unless noted: active = inhibition above about 30%; inconclusive = no clear call, values can overlap the other calls; inactive = below that.

SMILES	Bead autofluor	BoNT-A LC inh2	TcdB inh	BoNT F protease	Anthrax LF inh2
O=C(Nc1ccc(Cl)cc1)c1csc(-c2ccncc2)n1	3893	-0.6	0.9	1.7	-0.6
CN1C(=O)c2cc(NC(=O)c3ccccc3F)ccc2OC[C@H]2O[C@H](CC(=O)NCc3ccc4c(c3)OCO4)CC[C@H]21	x	x	1.4	x	x
O=C(NC1CCCC1)C1c2ccccc2C(=O)N1C1CCCCC1 (stereo unspecified)	19915*	1.6	x	1.0	-0.4
Cc1ccc(S(=O)(=O)N2C[C@@H](O)COC[C@H]3O[C@@H](CC(=O)N[C@H]4CCN(Cc5ccccc5)C4)CC[C@@H]32)cc1	x	x	-0.9	x	x
Cc1ncoc1C(=O)Nc1cccc(Cl)c1	16565*	-1.0	2.2	-2.9	0.5
CCC(=O)N1[C@H](CO)[C@@H](c2ccccc2)C12CN(C(=O)c1cnccn1)C2	x	x	0.6	x	x
COc1ccccc1OC(C)C(=O)O (stereo unspecified)	20529*	0.9	x	0.9	-0.4
COc1ccc(NC(=O)N(C)C[C@@H]2Oc3ncc(C#C[C@@H](C)O)cc3C(=O)N([C@@H](C)CO)C[C@H]2C)cc1	x	x	-1.4	x	x
COc1ccc(N(C(=O)c2ccn[nH]2)C(C(=O)NC2CCCC2)c2ccc(F)cc2)cc1 (stereo unspecified)	4014	1.4	-0.2	-13.2	0.4
CC12CN3CC(C)(CN(C1)C3c1cccs1)C2O (stereo unspecified)	17129*	-2.6	x	-7.0	-3.9
COc1ccc(NC(=O)N(C)C[C@H]2Oc3ncc(C#C[C@H](C)O)cc3C(=O)N([C@@H](C)CO)C[C@H]2C)cc1	x	x	-0.3	x	x
COc1cc2nc(C)sc2cc1SC	9335	1.2	x	10.5	2.2
Cc1ccc(-c2nnn(CC(=O)N(c3cccc(O)c3)C(C(=O)NC(C)(C)C)c3cccs3)n2)o1 (stereo unspecified)	16505*	0.0	0.7	0.0	-2.0
CCN1C(=O)C(CC(=O)Nc2ccc(OC)cc2)N(Cc2cccs2)C1=S (stereo unspecified)	16912*	u	1.7	-4.1	-1.6
COc1ccc(N2C(=O)CCC2=O)c(OC)c1	4042	0.1	0.5	-2.6	1.3
COc1ccc(OS(=O)(=O)c2ccc(N3C(=O)CCC3=O)cc2)cc1	3689	0.0	0.0	-5.3	-17.0
Cc1c(NC(=O)CSc2nncc3ccccc23)c(=O)n(-c2ccccc2)n1C	20089*	u	x	1.7	-5.9
NC(=O)CSc1nnc(Cc2cccs2)n1C1CCCCC1	19288*	2.1	x	0.5	3.0
CC(Oc1ccc(Cl)cc1Cl)C(=O)Nc1cccc(O)c1 (stereo unspecified)	4218	-0.7	0.1	-2.2	-8.4
COc1ccc2c3c([nH]c2c1)[C@H](CO)N(C(=O)c1ccccc1)CC31CCN(C(=O)c2cccc(F)c2)CC1	x	x	0.0	x	x
COc1ccc(N2CCN(C(=O)CSc3ncccc3-c3nc4ccccc4[nH]3)CC2)cc1	20130*	2.7	-1.3	-1.7	5.3
CCC(=O)N1C[C@H](C)[C@H](OC)CN(C)C(=O)c2ccc(NC(=O)c3ccccc3)cc2OC[C@@H]1C	x	x	-0.5	x	x
Cn1cccc1CNCc1ccccc1Cl	18677*	2.4	x	-8.5	-3.7
CCCCCCOc1ccc(CN2CCN(C)CC2)cc1	24568*	u	-0.4	-4.0	-2.0
COc1ccc(S(=O)(=O)Nc2ccc3c(c2)CC(=O)N([C@@H](C)CO)C[C@@H](C)[C@H](CN(C)Cc2ccncc2)O3)cc1	x	x	0.5	x	x
SMILES	Bead autofluor	BoNT-A LC inh2	TcdB inh	BoNT F protease	Anthrax LF inh2
O=C(N/N=C/c1ccc(O)c(O)c1)C1CC1	6249	0.5	16.1*	7.6	-3.9
CC(Oc1ccc(Cl)cc1Cl)C(=O)Nc1ccc(O)cc1 (stereo unspecified)	4917	-0.9	14.5*	-6.5	-1.4
O=C1NC(c2ccc(Br)cc2)Nc2sc3c(c21)CCC3 (stereo unspecified)	22598*	1.0	x	1.8	-3.9
CCc1ccc(CNC(=O)C2CCCN(c3nnc(C)c4c(C)n(-c5ccccc5)nc34)C2)cc1 (stereo unspecified)	20786*	0.2	1.6	29.8	4.0
CCNC(=O)C[C@@H]1CC[C@@H]2[C@@H](COc3ccc(NC(=O)Nc4ccccc4Cl)cc3C(=O)N2C)O1	x	x	0.7	x	x
COc1cccc(NC(=O)C[C@@H]2CC[C@@H]3[C@H](COc4ccc(NC(=O)C5CCC5)cc4C(=O)N3C)O2)c1	x	x	-0.6	x	x
O=C(NCc1ccco1)c1nn(-c2ccccc2)c(=O)c2ccccc12	21403*	0.9	x	0.0	-1.3
CCC(=O)Nc1ccc(C(=O)CSc2nnc(-c3ccc(O)cc3)n2CC2CCCO2)cc1OC (stereo unspecified)	20195*	2.2	x	1.6	-2.6
N#Cc1ccc(CSc2nnc(-c3ccccn3)n2-c2ccccc2)cc1	2869	-0.3	x	-2.9	-3.0
COc1ccc(C(=O)Nc2ccccc2C(=O)O)cc1NC(=O)C(c1ccccc1)c1ccccc1	4788	-0.4	-0.1	2.8	-6.0
O=C(OCc1ccccc1)c1cccc(-c2nnc(-c3ccccc3)o2)c1	23216*	u	x	-3.2	-1.3
